Screening results as filed in PubChem.
Rows were chosen to be rich in hits. Some 14% of all compounds tested hit in one or more screens of this group.
HCMV inh – qHTS Assay for inhibitors of the human cytomegalovirus (HCMV). hit rate 4.5% among 410,000. HFF cells, HCMV-luciferase reporter, 72 h; hits give low values. AID 1259415, 2018. activity change, negative = inhibition, % at 57.5 µM; in the data active = activity change below about -60%; inconclusive = no clear call, values can overlap the other calls; inactive = above about -39%
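Compounds were evaluated in HFFs infected with an HCMV luciferase reporter virus (MOI 1 PFU/cell). Luciferase in lysates collected 72 h post infection served as the replication measure.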
Pf growth 48h – Primary qHTS for delayed death inhibitors of the malarial parasite plastid, 48 hour incubation; P. falciparum luciferase growth in erythrocytes, 48 h; Potency, µM (series often up to 28.7 µM), inactives show top-dose activity change, negative = inhibition, hits mostly inhibitors; hit rate 5.9% among 310,000; AID 504832, 2011; also: potency is read from the fitted curve at half-maximal effect
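Here the parasites carry a stable luciferase gene and grow inside erythrocytes in Albumax-based RPMI medium with compound for one erythrocytic cycle. Activity is scored as loss of luminescent signal.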
Pf growth 96h – Primary qHTS for delayed death inhibitors of the malarial parasite plastid, 96 hour incubation; P. falciparum luciferase reporter growth, 96 h; Potency, µM (titrated, usually from 28.7 µM), inactives show at the highest dose activity change, negative = inhibition, hits mostly inhibitors; hit rate 6.9% among 320,000; AID 504834, 2011; also: potency is read from the fitted curve at half-maximal effect
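Cell-based qHTS: luciferase-tagged P. falciparum in erythrocytes (2% hematocrit, 0.05% parasitemia final) incubated with compounds for 96 hours, 37 C, 5% CO2; luciferase detection reagent then added and luminescence measured.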
Sm TGR block – qHTS Assay for the Inhibitors of Schistosoma Mansoni Peroxiredoxins; Schistosoma mansoni thioredoxin glutathione reductase (TGR), Q962Y6; purified TGR, DTNB reduction, TNB absorbance 405 nm; Potency, µM (series often up to 114 µM), inactives show at the top dose activity change, negative = inhibition, actives largely listed as inhibitors; hit rate 3% among 360,000; also: potency is read from the fitted curve at half-maximal effect; nearly all actives have a fitted effect of over 60% in size
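Kinetic colorimetric format: TGR-catalysed, NADPH-driven DTNB reduction monitored via TNB absorbance. Enzyme dispensed at 20 nM; compound exposure 15 min at room temperature before reaction start.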
Giardia FBPA inh-1 – qHTS Assay for Inhibitors of Fructose-1,6-bisphosphate Aldolase from Giardia Lamblia. Potency, µM (highest dose often 59.6 µM), without a hit: at the top dose activity, negative = inhibition, most hits filed as inhibitors. hit rate 0.71% among 290,000. purified Giardia FBPA; also: potency is read from the fitted curve at half-maximal effect; nearly all actives have a fitted effect of over 55% in size
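Giardia FBPA (40 nM reagent) was preincubated 10 min at RT with compound (up to 57.5 uM final), then substrate plus GAPDH/TPI/NAD/arsenate coupling system with diaphorase/resazurin was added; resorufin fluorescence (525/598 nm) was read after 20 min.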
Giardia growth – qHTS Assay for Inhibitors of Fructose-1,6-bisphosphate Aldolase from Giardia Lamblia: Giardia lamblia growth inhibition; shares compounds with Giardia FBPA inh-1; Giardia lamblia trophozoite growth inhibition; Potency, µM (doses to about 57.5 µM), inactives show at the top dose activity change, negative = inhibition, hits mostly inhibitors; hit rate 5% among 1,500;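 also: potency is read from the fitted curve at half-maximal effect; trophozoites exposed to compound for 48 h at 37 °C; nearly all actives have a fitted effect of over 70% in size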
Mammal cell tox – qHTS Assay for Inhibitors of Fructose-1,6-bisphosphate Aldolase from Giardia Lamblia: Mammalian cellular toxicity | Potency, µM (top dose mostly 57.5 µM), for inactives: at the highest dose viability change, negative = toxicity, hits mostly inhibitors | AID 2786, 2010 | shares compounds with Giardia FBPA inh-1 | hit rate 4% among 1,500 | mammalian cell viability counter-screen, qHTS;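 also: Chinese hamster ovary cells used as mammalian cytotoxicity surrogate; viability measured as cellular ATP by luminescence; potency is read from the fitted curve at half-maximal effect; compound exposure lasted 48 h before reading; nearly all actives have a fitted effect of over 60% in size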
Giardia FBPA inh-2 – qHTS Assay for Inhibitors of Fructose-1,6-bisphosphate Aldolase from Giardia Lamblia: Primary screen confirmation | shares compounds with Giardia FBPA inh-1 | purified Giardia aldolase enzyme activity, qHTS | Potency, µM (series often up to 57.5 µM), for the others: at the highest dose activity change, negative = inhibition, actives largely listed as inhibitors | hit rate 5% among 1,500 | AID 2787, 2010; also: potency is read from the fitted curve at half-maximal effect; nearly all actives have a fitted effect of over 45% in size
Rabbit aldolase – qHTS Assay for Inhibitors of Fructose-1,6-bisphosphate Aldolase from Giardia Lamblia: Rabbit FBPA Selectivity | hit rate 4% among 1,500 | Rabbit muscle FBPA enzyme inhibition, selectivity counter-screen | shares compounds with Giardia FBPA inh-1 | Potency, µM (top dose mostly 57.5 µM), for inactives: at the highest dose activity, negative = inhibition, most hits filed as inhibitors; also: potency is read from the fitted curve at half-maximal effect; nearly all actives have a fitted effect of over 60% in size
Target sequence (P00883 whole entry, looked up): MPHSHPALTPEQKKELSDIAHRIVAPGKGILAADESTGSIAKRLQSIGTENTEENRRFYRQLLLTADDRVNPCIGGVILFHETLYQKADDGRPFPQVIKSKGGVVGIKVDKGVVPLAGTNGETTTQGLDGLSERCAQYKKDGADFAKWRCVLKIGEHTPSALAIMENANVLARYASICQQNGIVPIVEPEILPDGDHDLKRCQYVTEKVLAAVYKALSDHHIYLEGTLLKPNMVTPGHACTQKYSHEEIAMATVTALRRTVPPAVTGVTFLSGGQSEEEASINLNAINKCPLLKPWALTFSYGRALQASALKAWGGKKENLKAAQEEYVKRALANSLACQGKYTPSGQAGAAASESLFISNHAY
GAPDH counter – qHTS Assay for Inhibitors of Fructose-1,6-bisphosphate Aldolase from Giardia Lamblia: Coupling assay counterscreen confirmation; shares compounds with Giardia FBPA inh-1; GAPDH coupling enzyme counterscreen, biochemical, qHTS; Potency, µM (highest dose often 57.5 µM), for the others: top-dose activity change, negative = inhibition, hits mostly inhibitors; hit rate 6% among 1,500; AID 2795, 2010; also: potency is read from the fitted curve at half-maximal effect; nearly all actives have a fitted effect of over 55% in size
Starred values were filed as active, the others as inactive; u = inconclusive; x = no result shown; [ ] = remark or other dose. Unless noted, calls follow the shape of the dose curve; as a rule, active = well fitted curve in the direction sought with a large enough effect; inconclusive = small, poorly fitted or top-dose-only effect, or another doubt; inactive = no such curve, though single readings can be large; an effect the other way counts as inactive or inconclusive. % is scaled to controls: 0 for no effect and ±100 for the full control effect.

SMILES	HCMV inh	Pf growth 48h	Pf growth 96h	Sm TGR block	Giardia FBPA inh-1	Giardia growth	Mammal cell tox	Giardia FBPA inh-2	Rabbit aldolase	GAPDH counter
CN1CCN(C(c2cccnc2)c2ccc3cccnc3c2O)CC1 (centres undefined)	x	u	x	0.251µM*	u	-14.1%[38.3 µM]	-11.0%	u	-29.5%	-7.6%
Cc1cnc(C(=O)Nc2ccc(S(=O)(=O)N(C(C)C)C(C)C)cc2)cn1	-7.2	-28.6%	-21.5%	5.2%	-9.0%	x	x	x	x	x
CCOc1ccc(CN2C(=O)c3ccccc3Sc3ccc(C(=O)NCc4ccc(C)cc4)cc32)cc1	-5.2	x	x	10.4%	x	x	x	x	x	x
CN(C)S(=O)(=O)c1ccc(NC(=S)NC(=O)c2ccc(Br)o2)cc1	u	-7.6%	16.9%	u	15.8µM*	3.2%[10.4 µM]	-8.4%	1.4%	6.5%	15.1%
O=C(COC(=O)c1cc(S(=O)(=O)N2CCCCC2)ccc1N1CCOCC1)c1ccc(F)cc1	13.6	u	-7.5%	-2.0%	x	x	x	x	x	x
COc1ccc(N2C=C3C(=O)C(C)(OC(=O)CCc4ccccc4)C(=O)C=C3C=C2c2ccc(C#N)cc2)cc1 (centres undefined)	-3.7	u	u	-26.0%	u	x	x	x	x	x
Cc1cnc(CNc2cc(-c3cccnc3)ncn2)cn1	x	x	x	x	5.1%	x	x	x	x	x
O=C(O)CNC(=O)CC1S/C(=N/N=C2\CSC(=O)N2)NC1=O (centres undefined)	19.2	-15.0%	4.1%	0.7%	5.61µM*	12.7%[38.3 µM]	4.5%	-10.3%	7.6%	-8.4%
O=C(NCCC(F)(F)F)C1=CN2CCN(Cc3cccc(Cl)c3)C(=O)N=C2O1	-1.4	x	x	x	x	x	x	x	x	x
Cc1cccc(C)c1OCCCN1CCCC1	17.0	x	177.4%	-0.9%	-21.5%	x	x	x	x	x
COc1cccc(NC(=S)Nc2ccc(O)cc2)c1	x	20.4%	64.2%	u	17.7µM*	18.7%	1.7%	-23.7%	-14.8%	-18.8%
COc1ccc(CNS(=O)(=O)CCNC(=O)c2ccc(OC)cc2)cc1	-1.0	3.6%	-17.7%	1.8%	x	x	x	x	x	x
COc1cc(Br)c(CNc2cc(C)ccc2C)cc1OC	u	u	15.2%	10.5%	20µM*	-19.4%	-3.2%	-2.7%	6.5%	6.3%
C=CCNC(=S)Nc1ccc(OC)c(S(=O)(=O)N2CCOCC2)c1	-22.0	-2.8%	14.7%	u	-11.5%	x	x	x	x	x
Cc1ccc(C)c(NC(=O)CN(C)C(=O)c2cc3ccccc3oc2=O)c1	89.9	x	x	x	x	x	x	x	x	x
Cc1ccccc1/C=N/Nc1nc2ccccc2c(=O)n1O	32.5	35.1%	46.8%	-0.9%	17.7µM*	u	-5.8%	-21.8%	-13.6%	-14.6%
COc1ccc(NC(=O)N2c3ccc(OC)cc3[C@@H](NC(C)=O)[C@H](C)[C@H]2c2ccccc2)cc1	17.8	x	x	x	x	x	x	x	x	x
